Inconclusive results are not listed. The source made the active and inactive calls.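 How the source made its calls, unless noted: active means viability at or below 27.92% in each of two runs, the all-compound median minus 4 SD; inconclusive means no clear call, values can overlap the other calls; inactive means the rest.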
Tests used:
[1] = Her2 expression decrease, cell viability multiplex – SKBR3 breast tumor cells, AlphaScreen, ATP viability, primary screen (AID 461;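 active means Her2 level under about 52% in both replicate screens, with viability over 70% of control, limit read from the data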;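 on Her2 level: lower value means less Her2 protein in the cells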;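 on viability: percent of carrier control wells set as 100% viability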); conditions: SKBR3 Her2 protein level, 18-24 h, measured here: SKBR3 viability, ATP luminescence, at 10 µM
[2] = biological target: Receptor tyrosine-protein kinase erbB-2 (Homo sapiens) (UniProt P04626); experiment: as above; conditions: 18-24 h, at 10 µM, stronger effect = lower value
[3] = reduced viability of SK-BR-3 breast cancer cells – cell-based, 24 h, human, pilot screen (AID 572;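 active means viability at or below 10% of carrier control in both of two separate runs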;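 further: compound exposure lasted between 18 and 24 h rather than exactly 24 h; 100% = carrier-treated control wells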); conditions: SK-BR-3 viability, CellTiter-Glo luminescence, at 10 µM, stronger effect = lower value
[4] = HUVEC growth inhibition – cell-based, human, primary screen (AID 575;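 active means viability at or below 30% in both replicate assays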;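 further: 100% = median of untreated cell wells with 0.1% DMSO on each plate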); conditions: HUVEC proliferation, CellTiter-Glo luminescence, 72 h; at 10 µM; stronger effect = lower value
[5] = H69AR cell proliferation blockers – human, duplicate replicates, primary screen (AID 580;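 active means viability at or under a set limit in both replicates, limit being median viability minus 3 SD, cut at about 48% in these data, passing the limit was not always enough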;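 further: 100% = mean luminescence of untreated wells and 0% = no signal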); conditions: H69AR lung tumor cells viability, ATP luminescence, 72 h; at 10 µM; stronger effect = lower value
[6] = MRP1 drug-resistance reversers in H69AR cells – cell-based, doxorubicin co-treatment, pilot screen (AID 601;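 active means viability loss from added drug above about 55%, and viability with drug at most 40%, in both replicates, limit read from the data, passing the limit was not always enough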); conditions: CellTiter-Glo, 72 h, at 10 µM; for differential viability (reversal): stronger effect = higher value
[7] = yeast transport mutant growth inhibition pilot in 384-well plates, post-Golgi transport modulator project (AID 636; in the data active means inhibition above about 31%); conditions: absorbance 615 nm, about 18 h, stronger effect = higher value
[8] = growth suppression of yeast trafficking mutant, preliminary HTS, modulators of trafficking downstream of Golgi apparatus project, 1536-format plate, OD 615 nm (AID 637; in the data active means inhibition above about 30%); conditions: yeast transport mutant growth, absorbance 615 nm, 18 h; stronger effect = higher value
[9] = S. cerevisiae growth inhibition in permissive medium (OD615), pilot counter-assay for S. cerevisiae lifespan shortening project, permissive growth control (AID 705;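 active means growth inhibition above 25% in both replicates, a cutoff set 3 SD above the mean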); conditions: OD615, 24 h, at 10 µM, stronger effect = higher value
[10] = S. cerevisiae growth inhibition in restrictive medium, OD615, pilot screen, restrictive growth control, yeast lifespan reduction project (AID 706;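 active means growth inhibition above a set limit, 3 SD over mean compound inhibition, in both replicates, cut at about 43% in these data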;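 further: modified DeaD lifespan yeast strain shifted to restrictive glucose medium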); conditions: OD615, 48 h, at 10 µM, stronger effect = higher value
[11] = doxorubicin toxicity protection in MRP-1 cells – H69AR cells, CellTiter-Glo, duplicate, MRP-1 activator project, pilot screen (AID 807;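 active means viability increase at or above a cutoff of the median across tested compounds plus 3 SD, cut at about 8.5% in these data, passing the limit was not always enough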;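 further: compound pretreatment 18-22 h then 72 h combined with doxorubicin; 0% = doxorubicin alone and 100% = vehicle without doxorubicin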); conditions: H69AR viability with doxorubicin, CellTiter-Glo luminescence; at 10 µM; stronger effect = higher value
[12] = viability of HCT116 without oncogenic beta-catenin – human colon tumor cells, pilot screen (AID 823;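 active means cell viability at or below a set limit in both duplicate runs, the limit being the all-compound median minus 4 SD, cut at about 23% in these data, passing the limit was not always enough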;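 further: 0% = wells killed by 20 µM Hyamine and 100% = untreated DMSO cell wells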); conditions: HCT116 beta-catenin knockout viability, CellTiter-Glo, 60 h; at 10 µM; stronger effect = lower value
[13] = viability of PTEN-null HCT116 cells – cell-based, HCT116 clonal line, CellTiter-Glo, pilot screen (AID 824); conditions: HCT116 PTEN-deleted viability, 60 h, at 10 µM, stronger effect = lower value;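 further: 0% = 20 µM Hyamine control and 100% = vehicle cell control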
[14] = RAM pathway blockade in budding yeast – dse1pr::URA3 reporter, 5-FOA selection, pilot screen (AID 869;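 active means inhibition over a set limit, the all-compound mean plus 3 SD, in both replicate runs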;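 further: 0% = DMSO wells with no growth and 100% = 10 µM 1-NA-PP1 with full growth; RAM network block rescues cells from 5-FOA so hits raise OD615 growth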); conditions: S. cerevisiae dse1pr::URA3 5-FOA growth, OD615, 2 d; at 10 µM; stronger effect = higher value; strain carries analog-sensitive mutant Cbk1 kinase
[15] = RAM signaling pathway blockade in yeast – S. cerevisiae, Pdr1DBD-CYC8 efflux-inhibited sensitized strain, primary screen (AID 1298;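 active means RAM network inhibition above 8.4% in each of two replicates, 3 SD over the compound average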;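 further: 0% = DMSO untreated cells without growth and 100% = 10 µM 1-NA-PP1 full growth; higher means more yeast growth rescued from 5-FOA killing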); conditions: S. cerevisiae cbk1-as DSE1-URA3 strain, 5-FOA growth OD615, 2 d; at 50 µM; stronger effect = higher value
[16] = H69AR cells + 2 uM doxorubicin, measured here: viability with 2 uM doxorubicin, stronger effect = lower value
[17] = H69AR cells, compound alone cytotoxicity

Sequence of Receptor tyrosine-protein kinase erbB-2 (Homo sapiens) (P04626 whole entry, looked up): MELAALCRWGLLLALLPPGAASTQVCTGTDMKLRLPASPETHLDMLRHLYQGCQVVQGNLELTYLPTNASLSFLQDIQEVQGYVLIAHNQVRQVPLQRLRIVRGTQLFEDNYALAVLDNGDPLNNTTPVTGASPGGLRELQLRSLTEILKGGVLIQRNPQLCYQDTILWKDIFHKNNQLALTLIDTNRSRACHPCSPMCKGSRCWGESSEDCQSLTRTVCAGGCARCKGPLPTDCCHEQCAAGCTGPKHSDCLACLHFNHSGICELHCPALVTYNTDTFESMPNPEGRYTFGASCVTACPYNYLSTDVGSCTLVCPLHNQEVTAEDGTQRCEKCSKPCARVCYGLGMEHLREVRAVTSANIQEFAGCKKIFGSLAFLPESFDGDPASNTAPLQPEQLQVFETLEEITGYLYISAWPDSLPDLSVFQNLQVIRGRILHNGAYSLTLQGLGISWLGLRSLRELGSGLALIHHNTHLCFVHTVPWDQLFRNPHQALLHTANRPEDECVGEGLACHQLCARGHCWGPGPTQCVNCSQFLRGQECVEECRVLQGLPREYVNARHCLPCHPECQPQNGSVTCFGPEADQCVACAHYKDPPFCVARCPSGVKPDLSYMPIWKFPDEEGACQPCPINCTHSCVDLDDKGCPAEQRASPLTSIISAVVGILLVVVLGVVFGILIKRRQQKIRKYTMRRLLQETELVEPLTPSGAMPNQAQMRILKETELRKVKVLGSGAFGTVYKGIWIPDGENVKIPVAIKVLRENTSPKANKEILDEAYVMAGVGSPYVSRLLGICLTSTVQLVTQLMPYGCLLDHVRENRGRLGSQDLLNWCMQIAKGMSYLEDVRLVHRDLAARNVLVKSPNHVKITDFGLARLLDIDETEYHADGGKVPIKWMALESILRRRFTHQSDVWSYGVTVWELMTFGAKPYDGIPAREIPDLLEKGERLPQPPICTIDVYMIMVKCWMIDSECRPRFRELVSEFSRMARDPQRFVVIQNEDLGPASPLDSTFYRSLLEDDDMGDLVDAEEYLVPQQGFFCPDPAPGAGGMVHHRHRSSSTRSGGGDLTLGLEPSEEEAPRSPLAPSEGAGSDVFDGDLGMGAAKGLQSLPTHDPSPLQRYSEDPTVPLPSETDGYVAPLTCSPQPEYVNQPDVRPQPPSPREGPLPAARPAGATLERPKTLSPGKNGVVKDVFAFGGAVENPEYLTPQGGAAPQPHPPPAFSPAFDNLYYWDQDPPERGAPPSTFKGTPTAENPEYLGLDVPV

Structure (SMILES) | viability [1] | Her2 level [2] | viability [3] | viability [4] | viability [5] | differential viability (reversal) ([6]; H69AR cells + 2 uM doxorubicin) | viability [6, 16] | viability [6, 17] | inhibition [7] | inhibition [8] | growth inhibition [9] | growth inhibition [10] | viability increase [11] | viability [12] | viability [13] | inhibition [14] | RAM network inhibition [15]
COC(=O)c1cc(OC)c(OC)cc1NC(=O)c1ccc(Br)o1 | 85.5% | 84% (inactive) | 85.5% (inactive) | 101% (inactive) | 87.6% (inactive) | -5.39% (inactive) | 93% | 87.6% | 0.13% (inactive) | 3% (inactive) | -14.5% (inactive) | -3.21% (inactive) | -0.2% (inactive) | 96% (inactive) | 86.1% (inactive) | 3.2% (inactive) | 4.75% (inactive)
COC(=O)Cn1c(CN2CCOCC2)nc2c1c(=O)n(C)c(=O)n2C | 81.5% | 86.5% (inactive) | 81.5% (inactive) | 89.2% (inactive) | 99.8% (inactive) | 5.79% (inactive) | 94% | 99.8% | -4% (inactive) | -2% (inactive) | -0.42% (inactive) | 1.05% (inactive) | -0.73% (inactive) | 104% (inactive) | 96.7% (inactive) | 1.2% (inactive) | -1.44% (inactive)
COc1ccc(N2CCN(C(=O)C(C)(C)Oc3ccc(Cl)cc3)CC2)cc1 | 85% | 91.5% (inactive) | 85% (inactive) | 76.9% (inactive) | 68.4% (inactive) | -10.2% (inactive) | 78.6% | 68.4% | -1.07% (inactive) | -2.83% (inactive) | -6.29% (inactive) | 5.29% (inactive) | -4.56% (inactive) | 74.4% (inactive) | 71.7% (inactive) | 1.45% (inactive) | 9.33% (inactive)
O=c1oc2c3c4c(cc2s1)CCCN4CCC3 | 89% | 86% (inactive) | 89% (inactive) | 101% (inactive) | 95.6% (inactive) | 4.35% (inactive) | 91.2% | 95.6% | -4.42% (inactive) | -2% (inactive) | 2.12% (inactive) | -7.54% (inactive) | -3.91% (inactive) | 101% (inactive) | 97.1% (inactive) | 1.76% (inactive) | 6.79% (inactive)
CCOC(=O)c1[nH]c(C)c(C(=O)Nc2ccc(Cl)cc2)c1C | 88.5% | 109% (inactive) | 88.5% (inactive) | 73.3% (inactive) | 85.9% (inactive) | -7.14% (inactive) | 93% | 85.9% | 1.92% (inactive) | 0.17% (inactive) | -1.96% (inactive) | 2.55% (inactive) | 2.64% (inactive) | 96.7% (inactive) | 95.2% (inactive) | 1.79% (inactive) | 3.1% (inactive)
Cc1cccnc1-n1c(CCN2C(=O)c3ccccc3C2=O)nc2ccccc2c1=O | 89.5% | 106% (inactive) | 89.5% (inactive) | 89.2% (inactive) | 95.1% (inactive) | 4.03% (inactive) | 91.1% | 95.1% | 1.28% (inactive) | -10.3% (inactive) | 6.29% (inactive) | -3.29% (inactive) | -2.01% (inactive) | 102% (inactive) | 97.4% (inactive) | 0.525% (inactive) | 3.68% (inactive)
CCOCCCNC(=O)CN1CCN(Cc2ccccc2C)C1=O | 83.5% | 96% (inactive) | 83.5% (inactive) | 97.8% (inactive) | 97% (inactive) | 7.06% (inactive) | 89.9% | 97% | -6.8% (inactive) | -7.7% (inactive) | -4.88% (inactive) | 6.12% (inactive) | 0.02% (inactive) | 94.7% (inactive) | 86.8% (inactive) | 1.54% (inactive) | 1.29% (inactive)
CCN1CCN(c2nc(C)nc3c2sc(=S)n3C)CC1 | 100% | 104% (inactive) | 100% (inactive) | 69.6% (inactive) | 90% (inactive) | -1.33% (inactive) | 91.3% | 90% | -3.73% (inactive) | 0.5% (inactive) | -11.2% (inactive) | -5.22% (inactive) | -2.66% (inactive) | 102% (inactive) | 92.6% (inactive) | 1.04% (inactive) | 1% (inactive)
CCc1c(C)c2c(C)nn(-c3ccccc3)c2[nH]c1=O | 83% | 81.5% (inactive) | 83% (inactive) | 68.9% (inactive) | 90.1% (inactive) | 5.91% (inactive) | 84.2% | 90.1% | -0.65% (inactive) | -1.31% (inactive) | -3.86% (inactive) | 4.15% (inactive) | -2.75% (inactive) | 85.1% (inactive) | 79% (inactive) | 1.53% (inactive) | 0.31% (inactive)
COc1ccc(-c2nc(CS(=O)CC(=O)NCc3ccccn3)c(C)o2)cc1 (stereo not drawn) | 103% | 92.5% (inactive) | 103% (inactive) | 92.9% (inactive) | 92.9% (inactive) | 8.14% (inactive) | 84.8% | 92.9% | -3.47% (inactive) | -2.46% (inactive) | -3.15% (inactive) | 18% (inactive) | -1.58% (inactive) | 95.9% (inactive) | 98.5% (inactive) | 1.57% (inactive) | 5.75% (inactive)
COc1ccc(C2CC(c3ccco3)n3ncnc3N2)cc1 (stereo not drawn) | 88% | 97% (inactive) | 88% (inactive) | 93.1% (inactive) | 95.4% (inactive) | -3.17% (inactive) | 98.6% | 95.4% | -3.07% (inactive) | -8.5% (inactive) | -4.26% (inactive) | 1.61% (inactive) | -0.91% (inactive) | 97.7% (inactive) | 94.6% (inactive) | 2.36% (inactive) | 0.32% (inactive)
COc1cccc(-c2nc3n(n2)C(c2ccccc2Cl)C(C(N)=O)=C(C)N3)c1 (stereo not drawn) | 91% | 94% (inactive) | 91% (inactive) | 74.3% (inactive) | 90.4% (inactive) | 14.6% (inactive) | 75.8% | 90.4% | -0.8% (inactive) | -5.17% (inactive) | -7.99% (inactive) | -0.24% (inactive) | -3.31% (inactive) | 82.8% (inactive) | 82.2% (inactive) | 0.735% (inactive) | 3.45% (inactive)
CCN1CCN(C(=O)Cn2ncc3ccsc3c2=O)CC1 | 101% | 110% (inactive) | 101% (inactive) | 89.8% (inactive) | 97% (inactive) | 4.04% (inactive) | 93% | 97% | -3.73% (inactive) | 0.5% (inactive) | -0.535% (inactive) | 2.34% (inactive) | 1.63% (inactive) | 105% (inactive) | 101% (inactive) | 1.72% (inactive) | 0.51% (inactive)
COc1c(C(=O)Nc2c(C)n(C)n(-c3ccccc3)c2=O)ccc2ccccc12 | 97% | 104% (inactive) | 97% (inactive) | 99.3% (inactive) | 113% (inactive) | 25.5% (inactive) | 87% | 113% | -1.07% (inactive) | -6.45% (inactive) | -2.42% (inactive) | -6.28% (inactive) | -0.81% (inactive) | 98.8% (inactive) | 98.3% (inactive) | 0.775% (inactive) | 4.37% (inactive)
O=C(NCCN1CCCCCC1)c1ccc(CS(=O)(=O)c2ccc(Br)cc2)o1 | 86.5% | 104% (inactive) | 86.5% (inactive) | 86.2% (inactive) | 91% (inactive) | 7.95% (inactive) | 83.1% | 91% | 0.8% (inactive) | 2.5% (inactive) | -6.86% (inactive) | -14.6% (inactive) | -3.11% (inactive) | 78% (inactive) | 82.6% (inactive) | -0.1% (inactive) | 4.63% (inactive)
O=C(Cn1ncc2c1-c1ccccc1OC2)N1CCN(c2ccccn2)CC1 | 91.5% | 108% (inactive) | 91.5% (inactive) | 101% (inactive) | 89.7% (inactive) | 4.26% (inactive) | 85.5% | 89.7% | -2.05% (inactive) | 0.67% (inactive) | -9.33% (inactive) | -14.6% (inactive) | -1.13% (inactive) | 99.9% (inactive) | 92.7% (inactive) | 0.525% (inactive) | 3.36% (inactive)
O=C(NC1CCCCCC1)c1c(F)c(F)c(F)c(F)c1F | 76.5% | 92% (inactive) | 76.5% (inactive) | 78.9% (inactive) | 101% (inactive) | 15.7% (inactive) | 85.2% | 101% | 0.26% (inactive) | -8.67% (inactive) | 4.54% (inactive) | 7.52% (inactive) | -3.82% (inactive) | 91.8% (inactive) | 93.5% (inactive) | 1.01% (inactive) | -1.79% (inactive)
CCCCN(C)C(=O)c1cn(C)c2ccc(S(=O)(=O)N(C)C)cc2c1=O | 96% | 102% (inactive) | 96% (inactive) | 102% (inactive) | 102% (inactive) | 6.23% (inactive) | 95.5% | 102% | 0.13% (inactive) | -4.5% (inactive) | -3.25% (inactive) | 3.02% (inactive) | 0.32% (inactive) | 100% (inactive) | 108% (inactive) | 0.805% (inactive) | 2.99% (inactive)
Cc1nc2c(-c3ccc(F)cc3)c(C)nn2c(C)c1CCC(=O)NC(C)CCc1ccco1 (stereo not drawn) | 102% | 59% (inactive) | 102% (inactive) | 63.1% (inactive) | 91.2% (inactive) | 10.4% (inactive) | 80.9% | 91.2% | -0.64% (inactive) | 7.83% (inactive) | 2.17% (inactive) | -4.76% (inactive) | -1.56% (inactive) | 75% (inactive) | 82.3% (inactive) | 0.865% (inactive) | 1.03% (inactive)
